WRN helicase inh: blocks human WRN helicase | actives 0.46% (n = 360,000) | WRN helicase unwinding, fluorescent forked duplex, kinetic | Potency, µM (top dose mostly 114 µM), without a hit: at the top dose activity change, negative = inhibition, most hits filed as inhibitors | AID 651768 | Q14191; further: potency means the concentration at half of the fitted maximal effect; on the % scale 0 is the no-effect control and ±100 the full control effect; nearly all actives have a fitted effect of over 55% in size
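Kinetic red-fluorescence monitoring (525/598 nm) tracks WRN helicase activity after 100 nM fluorophore-quencher forked duplex and 2 mM ATP are added to 20 nM enzyme pretreated 15 min at room temperature with compound.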
PI5P4Ka inh: inhibitors of human PI5P4K alpha | P48426 | PI5P4Kalpha enzyme, ADP-Glo luminescence, 60 min; stronger effect = lower value | max response, % | actives 1.2% (n = 330,000) | AID 652105; active means max response of -50% or lower; inconclusive means between -30% and -50%; inactive means -30% or higher; further: value at the top dose of about 77 µM; on the % scale 0 is the no-effect control and ±100 the full control effect
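Controls without substrate or without enzyme flank wells where PI5P4Kalpha converts substrate using 5 microM ATP (final). Incubation lasts 60 minutes at room temperature; ADP formed is read by ADP-Glo luminescence.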
Pol eta inh-1: DNA polymerase eta (human) inhibition | actives 1.2% (n = 390,000) | recombinant Pol eta, fluorescent DNA replication assay | Potency, µM (highest dose often 114 µM), inactives show top-dose activity change, negative = inhibition, usual class: inhibitors | AID 588591; further: potency means the concentration at half of the fitted maximal effect; on the % scale 0 is the no-effect control and ±100 the full control effect
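Pol eta at 10 nM preincubated with compounds 15 min at room temperature; reaction started with fluorescent substrate (50 nM final) and read kinetically at 0 and 10 min.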
POLI inh: blocks human DNA polymerase iota activity | Potency, µM (top dose mostly 115 µM), for inactives: top-dose activity, negative = inhibition, actives largely listed as inhibitors | Q9UNA4 | actives 1% (n = 390,000) | AID 588590 | Pol iota fluorescent replication assay, 10 min; further: potency means the concentration at half of the fitted maximal effect
Target sequence (Q9UNA4 whole entry, looked up): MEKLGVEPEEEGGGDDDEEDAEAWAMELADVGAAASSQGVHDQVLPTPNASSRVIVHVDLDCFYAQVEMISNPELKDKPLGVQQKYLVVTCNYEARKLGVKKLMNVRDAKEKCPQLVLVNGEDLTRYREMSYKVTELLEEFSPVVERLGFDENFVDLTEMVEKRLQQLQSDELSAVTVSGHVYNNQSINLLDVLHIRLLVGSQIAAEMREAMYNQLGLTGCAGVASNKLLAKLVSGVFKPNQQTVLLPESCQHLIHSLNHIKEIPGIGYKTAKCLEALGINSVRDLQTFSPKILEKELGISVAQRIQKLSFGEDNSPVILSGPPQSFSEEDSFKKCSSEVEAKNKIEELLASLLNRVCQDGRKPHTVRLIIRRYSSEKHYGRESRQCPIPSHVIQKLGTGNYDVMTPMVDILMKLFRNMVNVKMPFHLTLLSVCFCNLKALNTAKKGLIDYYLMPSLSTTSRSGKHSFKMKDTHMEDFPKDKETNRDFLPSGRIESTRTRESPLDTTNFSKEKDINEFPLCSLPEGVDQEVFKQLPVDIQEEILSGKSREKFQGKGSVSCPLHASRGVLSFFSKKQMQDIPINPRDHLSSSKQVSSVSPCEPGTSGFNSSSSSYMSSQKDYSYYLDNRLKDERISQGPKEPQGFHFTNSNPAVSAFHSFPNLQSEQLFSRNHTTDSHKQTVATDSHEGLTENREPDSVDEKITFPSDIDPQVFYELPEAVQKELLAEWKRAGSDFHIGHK
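Fluorescent replication assay read twice, at 0 min and 10 min after adding 50 nM (final) substrate. Enzyme (10 nM) and compounds were first incubated 15 min at room temperature; enzyme-free buffer wells were negative controls.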
Pol kappa inh-1: DNA polymerase kappa (human) inhibition; Q9UBT6; purified Pol kappa, fluorescent DNA synthesis assay, 10 min; Potency, µM (titrated, usually from 107 µM), without a hit: at the top dose activity, negative = inhibition, usual class: inhibitors; actives 0.53% (n = 400,000); AID 588579; further: potency means the concentration at half of the fitted maximal effect; on the % scale 0 is the no-effect control and ±100 the full control effect
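Kinetic fluorescence screen: compound preincubated 15 min RT with 10 nM enzyme; 50 nM substrate (final) initiates; reads at 0/10 min.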
Pol beta inh-1: DNA polymerase beta (human) inhibition | P06746 | Pol beta primer extension/strand displacement, fluorescence kinetic | Potency, µM (titrated, usually from 114 µM), without a hit: at the highest dose activity change, negative = inhibition, actives largely listed as inhibitors | actives 1.3% (n = 340,000) | AID 485314; further: potency means the concentration at half of the fitted maximal effect; on the % scale 0 is the no-effect control and ±100 the full control effect
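Reaction started by 50 nM substrate onto compound-treated Pol beta (10 nM, 15 min preincubation, room temperature); plates read at 0 min and 10 min. Normalized concentration-effect data fitted by four-parameter Hill equation.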
Pol beta inh-2: Inhibitors of human DNA polymerase beta, hit validation. AID 540280. Potency, µM, hits mostly inhibitors. actives 87% (n = 250). shares compounds with Pol beta inh-1. Pol beta primer extension/strand displacement, fluorescence kinetic; calls by dose curve; further: potency means the concentration at half of the fitted maximal effect
Klenow counter: Klenow polymerase inhibition, pol beta selectivity check. shares compounds with Pol beta inh-1. Klenow exo- polymerase counter-screen, fluorescent DNA substrate. activity change, negative = inhibition, % at 57.1 µM. 250 tested, under 10 active. AID 540300
HIV RT inh: counter-screen for DNA polymerase beta inhibitors: HIV-1 RT inhibition | shares compounds with Pol beta inh-1 | HIV-1 RT polymerase activity, counter-screen | activity % (negative = inhibition, positive = activation), % at 57.1 µM | 250 tested, under 10 active | AID 540301
POLB valid: validation of human DNA polymerase beta inhibitors. shares compounds with Pol beta inh-1. radiolabeled primer extension gel assay, phosphorimager. inhibition, % at 10 µM. actives 91% (n = 110). AID 540325;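 active means inhibition at 10 µM of 30% or more; inconclusive means no clear call, values can overlap the other calls; inactive means inhibition at 10 µM under 30%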
POLI cherry-pick: Human Pol iota inhibitor confirmatory assay; shares compounds with Pol kappa inh-1; Pol iota primer extension, TAMRA/BHQ fluorescence; Potency, µM, hits mostly inhibitors; actives 77% (n = 1,500); AID 720496; further: potency means the concentration at half of the fitted maximal effect
GALK confirm: confirmation of human galactokinase (GALK) inhibitors. purified GALK, Kinase-Glo ATP depletion luminescence. actives 70% (n = 150). shares compounds with Pol eta inh-1. Potency, µM (highest dose often 115 µM), for inactives: at the highest dose activity, negative = inhibition, most hits filed as inhibitors
Redox cycling: generates H2O2 by redox cycling, flagging GALK artifacts; AID 2035; shares compounds with Pol eta inh-1; Phenol red-HRP H2O2 redox cycling, absorbance 600 nm; Potency, µM (series often up to 115 µM), without a hit: top-dose activity change, negative = H2O2 signal, hits mostly inhibitors; actives 40% (n = 150)
HEK293 viability: counter-screen for GALK inhibitors: HEK293 cell cytotoxicity; Potency, µM (doses to about 46.1 µM), without a hit: at the highest dose activity change, negative = cytotoxicity, usual class: inhibitors; shares compounds with Pol eta inh-1; HEK-293 viability, ATP luminescence (CellTiter-Glo), 24/48 h; actives 10% (n = 170); further: potency means the concentration at half of the fitted maximal effect; on the % scale 0 is the no-effect control and ±100 the full control effect
Pol kappa inh-2: Pol kappa (human) inhibition, cherry-pick confirmation. purified Pol-kappa, fluorescent strand-displacement substrate. shares compounds with Pol eta inh-1. Potency, µM, actives largely listed as inhibitors. AID 720501. actives 76% (n = 920); further: potency means the concentration at half of the fitted maximal effect
Pol eta inh-2: confirmation of human DNA polymerase eta inhibitors. shares compounds with Pol eta inh-1. actives 64% (n = 2,600). AID 720502. Potency, µM, hits mostly inhibitors. Pol eta primer extension, TAMRA/BHQ fluorescence, 10 min; further: potency means the concentration at half of the fitted maximal effect
Starred values were filed as active, the others as inactive; ? = inconclusive; · = no result given; [ ] = remark or other dose. Rows were chosen to be rich in hits. Some 2.8% of all compounds tested hit in one or more screens of this group. Unless noted, the call rests on the fitted dose curve; in most records, active means well fitted curve in the direction sought with a large enough effect; inconclusive means small, poorly fitted or top-dose-only effect, or another doubt; inactive means no such curve, though single readings can be large; an effect the other way counts as inactive or inconclusive.

SMILES	WRN helicase inh	PI5P4Ka inh	Pol eta inh-1	POLI inh	Pol kappa inh-1	Pol beta inh-1	Pol beta inh-2	Klenow counter	HIV RT inh	POLI cherry-pick	Pol eta inh-2	others
COc1cc(OC)c2c(c1O)OC(c1ccccc1)CC2=O (stereo not drawn)	?	?	13µM*	13µM*	25µM*	1.4µM*	2.5*	-17	40	?	67*
COCCn1c(C)cc(C(=O)COC(=O)c2cc3c(s2)CCC3)c1C	?	?	8.9µM*	?	40µM*	10µM*	32*	-23	26	38*	67*	POLB valid=84*
COc1ccc(N/N=C(/C#N)S(=O)(=O)c2nsc(C)c2C#N)cc1	-7%	-20	0%	6%	-12%	-2%	·	·	·	·	·	GALK confirm=?;Redox cycling=8%;HEK293 viability=11%
COc1cc(C(=S)N2CCN(c3ccccc3Cl)CC2)cc(O)c1O	?	-58*	20µM*	?	71µM*	10µM*	2.5*	-16	-9	·	76*
Cc1oc(C(=O)O)cc1COc1cccc2cccnc12	?	-8	8.9µM*	10µM*	?	10µM*	16*	-23	2	67*	?
Cc1cc(C(F)F)n2nc(C(=O)Nc3sc4c(c3C(N)=O)CCC4)nc2n1	-36%[57.1 µM]	?	20µM*	20µM*	?	16µM*	32*	-13	-14	?	?	POLB valid=18
CCCn1c(N)c(N(CCOC)C(=O)CSc2cc(C)c3cccc(C)c3n2)c(=O)[nH]c1=O	2%	-2	?	19%	0%	·	·	·	·	·	·
C=C(C)CCOC(=O)C(CC(=O)O)NCc1ccco1 (stereo not drawn)	-4%[11.6 µM]	-9	11µM*	-7%	?	8.9µM*	35*	-7	10	·	27*	Pol kappa inh-2=19*
COc1ccccc1-c1nc2c(c(SCC(=O)Nc3ccc(C)c(C)c3)n1)Cc1c(CO)cnc(C)c1O2	·	·	?	-2%	-11%	0%	·	·	·	?	?
O=S(=O)(c1ccc2[nH]c3c(c2c1)CCCCC3)N1CCN(c2cccc(Cl)c2)CC1	·	·	-14%	-4%	-14%	0%	·	·	·	·	·
O=C(COC(=O)c1ccc(S(=O)(=O)NCc2ccco2)cc1)Nc1ccc(Cl)cn1	-27%[57.1 µM]	?	20µM*	22µM*	79µM*	16µM*	22*	-16	4	·	76*	POLB valid=100*
O=C(CC1Sc2ccccc2NC1=O)Nc1cccc(C(=O)O)c1 (stereo not drawn)	-18%[57.1 µM]	?	6.3µM*	50µM*	35µM*	20µM*	28*	13	29	42*	7.6*	POLB valid=16
CCCCn1c(-c2cc(Cl)ccc2OC)n[nH]c1=S	0%	·	-10%	0%	-11%	50%	·	·	·	·	·
CCOC(=O)CCSCC(=O)Nc1nnc(C)s1	-2%	2	-6%	-19%	3%	9%	·	·	·	·	·
CC(=O)Nc1ccc(C(=O)Nc2cccc(-c3cnc4ccccc4n3)c2)cc1	-20%[11.6 µM]	-30	?	1%	-12%	4.5µM*	14*	-31	-10	30*	?	Pol kappa inh-2=47*
Fc1ccccc1Nc1nc(-c2ccncc2)nc2ccccc12	-20%[57.1 µM]	0	-3%	45%	-4%	2%	·	·	·	·	·
CC(C)(C)c1nnc2sc(SCC(=O)NCc3ccco3)nn2c1=O	-19%	-4	-10%	12%	-15%	·	·	·	·	·	·
CCOc1ccccc1CNC(=O)c1cnc2sc(N3CCCC3)nn2c1=O	·	·	-13%	3%	-24%	3%	·	·	·	·	·
COc1ccc(CCC(=O)N2c3ccccc3N=C(c3ccc(C(F)(F)F)cc3)C2C(=O)NC(C)C)cc1 (stereo not drawn)	9%	-3	·	·	·	·	·	·	·	·	·
O=C1/C(=C\c2ccc(O)c(O)c2)C(c2ccccc2)=NN1c1ccccc1	?	-75*	8.9µM*	22µM*	71µM*	8.9µM*	7.1*	-12	-18	·	43*	GALK confirm=?;Redox cycling=?;HEK293 viability=-12%;Pol kappa inh-2=19*
CCOC(=O)c1cnc(-n2[nH]c(C)cc2=O)[nH]c1=O	56µM*	2	?	0.89µM*	8.9µM*	3.2µM*	32*	-30	8	27*	11*	POLB valid=89*
Cc1ccc2nc(/C(C#N)=C/c3ccc(-c4cccc([N+](=O)[O-])c4)o3)[nH]c2c1	?	-2	?	10µM*	-31%	5µM*	5.6*	-39	32	?	76*
Cc1ccccc1NC(=O)Cn1cc(S(=O)(=O)N2CCCC2)c(S(=O)(=O)N2CCCC2)c1	·	·	-28%	?	-21%	4%	·	·	·	·	·

Screening results: PubChem, National Center for Advancing Translational Sciences (NCATS)
